Article PMC12136788
Positions count from the first letter of the chain named. Over roughly 24,000 sequences, “enrichment r” has its median near 0.99; the highest 2% begin near 3.7. Many of the other results were omitted from the sample, so the highest values are more common in it than they were.

T1: UNK ZnF1-3 (human, UniProt Q9C0B0 31-174)
T1 sequence: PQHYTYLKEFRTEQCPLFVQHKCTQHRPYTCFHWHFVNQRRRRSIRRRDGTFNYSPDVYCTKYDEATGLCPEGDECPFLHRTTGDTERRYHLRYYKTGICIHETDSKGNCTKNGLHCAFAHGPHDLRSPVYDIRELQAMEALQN

B1: chr6:36760027:36760028:-_ENSMUSG00000029838_ENSMUST00000101534|mus_hu|FALSE|FALSE (ssRNA)
RNA: GGGAGUUCUACAGUCCGACGAUCGUACCCGGCUCGCUGCAGCUCCUGCUUGGGCCGCUGCUGCUCUCCCCGCCUUCUGGACGGAUGACUCACUGGUCUCUUUCUUCCCCUCUCUCCACUUUGGAUUUUCCUCUGCUCUGGGGCCAACAGAGGAUUGAGCAUCA
B2: chr5:37680062:37680063:+_ENSMUSG00000029121_ENSMUST00000031004|mus_hu|mus_mus_mus_hu_False|8_38 (ssRNA)
RNA: GGGAGUUCUACAGUCCGACGAUCUUUGGGUGUAGCUGGUACCUCGUACACAGGACCGUCAUACAUGCCCCUGGAAACCCCUUGCAAUCCAAAAACCUUGCUUCUGAUUUUGACGCGCUGGUACAGGUGCUCUGGGAACGCCUUCAACAGAGGAUUGAGCAUCA
B3: chr18:54424204:54424205:+_ENSG00000091157_ENST00000357574|hu_mus|FALSE|FALSE (ssRNA)
RNA: GGGAGUUCUACAGUCCGACGAUCCCAGGCGUGGAGACAGGACAUGAAUAAUUUUGCGGUAUCCAUAGUAAGGUUGUAUUCUAGUAGGGUCAGUGGCUUGGACUUGCUGGCCCGGUACUCAGGGUCACUAUCCUCCCUGCUCUGCAACAGAGGAUUGAGCAUCA
B4: 95985174_95988629_161_5pUTR_ENSMUSG00000038486_ENSMUST00000035371|mouse|control|control (ssRNA)
RNA: GGGAGUUCUACAGUCCGACGAUCGGCUAAACUGAGGAUCCAAGAUAUUUCAGGGAGGGCUGCCUAUUUUUCUUCUGAGAGGCUCUGAAGACCUGAGCUUGGUUCCCCGGGUCAGGGAGUCCCCGGGUGAGGGAGGGGGUCCAGCAACAGAGGAUUGAGCAUCA
B5: chr8:35203877:35203878:-_ENSMUSG00000031513_ENSMUST00000033910|mus_hu|motif|central (ssRNA)
RNA: GGGAGUUCUACAGUCCGACGAUCGGAAGGGCACAUCCAAGCAUCAAAAACAUCAGUCCGAUUGCUCCUCCAAAGGACAAACGGAUCAAAGCUUUGAUGCCUGCCAUGGCGGUGACGUCGCUCCUGGCUCCACGACCCGAGGCGCAACAGAGGAUUGAGCAUCA
B6: chr7:54823571:54823572:-_ENSG00000132432_ENST00000352861|hu_mus|hu_hu_hu_mus_False|98_98 (ssRNA)
RNA: GGGAGUUCUACAGUCCGACGAUCUCCCAUGAUAGCAAAUCCUAUUGCUGUAGCCAUGGCAAUCUUCUGGAAUUCUUUUCUGUCGGGUUUGGUGCAUCUUUUAACCAGCCGAAUUGAGUCCUUUACAAACUGCCGGCUGGGCUCCAACAGAGGAUUGAGCAUCA
B7: 80410323_80421071_410_CDS_ENSMUSG00000027002_ENSMUST00000028386|mouse|control|control (ssRNA)
RNA: GGGAGUUCUACAGUCCGACGAUCCACAGCAGAUUCCAGGUUUUUGUCAAUAAGGUAGGAGGGUUUAGCCUUGGGGUCGCCACAUGCCUUCUUGAUGUUGUAGAGGCGCGUGAGCAUGCCGACGCCCCGGUCGUUGAGGAUGGUCAACAGAGGAUUGAGCAUCA
B8: chr2:25961539:25961540:-_ENSG00000143970_ENST00000336112|hu_mus|FALSE|FALSE (ssRNA)
RNA: GGGAGUUCUACAGUCCGACGAUCGAGUAAUGGAAAGCCUGCUCAUAACAAACCAUUUAACCCAAGAGCUCAUGAAACUUUAAGAGGAGGAAAGCAGCAUAGAGCAAUCAGAAUGGUAACUGAAGGGACCGUUCUAUGUAGGACCAACAGAGGAUUGAGCAUCA
B9: chr7:149838072:149838073:-_ENSMUSG00000048583_ENSMUST00000000033|mus_mus|FALSE|FALSE (ssRNA)
RNA: GGGAGUUCUACAGUCCGACGAUCGAUCACUGCUCCCGUUAUGUAGGGAAUGGGUACAAUUGAUUAUGAGCGCAUAAAAAGCUAAGGAGGGAUUAAAAAAAAAAGGAAAAAACCGGCCCCAGAAAUAAAAAGAGGGGAAUAGAUCAACAGAGGAUUGAGCAUCA
B10: chr3:94910677:94910678:-_ENSMUSG00000028126_ENSMUST00000107236|mus_mus|motif|central (ssRNA)
RNA: GGGAGUUCUACAGUCCGACGAUCACUUGAGCCGGGCCCCGGGAGUCCCGCGUCUCGGAUAGAACAAACCUAAAGGAAAACCGGGGCACCUGAGGUGCCCCCAAAAGCGAAUGCCCCCCCUCCCUCACCUCCCCAGCCACUGCCCAACAGAGGAUUGAGCAUCA
B11: chr7:75932113:75932114:+_ENSG00000106211_ENST00000248553|hu_hu|hu_hu_hu_mus_False|8_88 (ssRNA)
RNA: GGGAGUUCUACAGUCCGACGAUCCUGCGACCACUCAUCGGGCAACCGGGGCAGCCCGAAAGCUUGAUCGAAGAGGCGGCUGUGUGCAGGGUACCAGUCCCGGAAUGGUUCCCAGCUCGGGCUCCGCAGCGAGAAGGAGGGCACCAACAGAGGAUUGAGCAUCA
B12: chr7:149838072:149838073:-_ENSMUSG00000048583_ENSMUST00000000033|mus_mus|motif|central (ssRNA)
RNA: B9 RNA with U82G, A83G
B13: chr2:47388980:47388981:-_ENSG00000143933_ENST00000272298|hu_mus|hu_hu_hu_mus_True|8_68 (ssRNA)
RNA: GGGAGUUCUACAGUCCGACGAUCUUCAUCUGUUAACUUCUCGCCAAGGUUUGUCAUCACAUGGCGAAGUUCUGCAGCACUAAUAUAGCCAUUGCCAUCCUUAUCAAACACACGGAAUGCUUCUCUAAUUUCUUCUUCACUGUCCAACAGAGGAUUGAGCAUCA
B14: 160109231_160113639_413_CDS_ENSG00000112096_ENST00000546260|human|control|control (ssRNA)
RNA: GGGAGUUCUACAGUCCGACGAUCAACUUCAGUGCAGGCUGAAGAGCUAUCUGGGCUGUAACAUCUCCUGGAAAACUCGGAACCGGUACAAAUACGAAGCGAGUUCUCCUCCACGGAGAGGCCCGUCCGUAUGGGGCCUGGCUCCAACAGAGGAUUGAGCAUCA

These binders were tested against T1, UNK ZnF1-3 (assay: nsRBNS (natural sequence RNA bind-n-seq); RBNS binding buffer (assumed for nsRBNS): 25 mM Tris pH 7.5, 150 mM KCl, 3 mM MgCl2, 0.01% Triton X-100, 500 ug/ml BSA, 20 U/ml SUPERase-In, 4 C; UNK is unkempt and MSI1 is Musashi-1; names of the RNAs are library labels; protein concentration not given here; high values mean tight binding).

| Binder | binding signal |
| --- | --- |
| B1 | 0.683 enrichment R |
| B2 | 0.747 enrichment R |
| B3 | 0.993 enrichment R |
| B4 | 1.92 enrichment R |
| B5 | 0.394 enrichment R |
| B6 | 0.647 enrichment R |
| B7 | 0.855 enrichment R |
| B8 | 3.45 enrichment R |
| B9 | 11 enrichment R |
| B10 | 2 enrichment R |
| B11 | 1.63 enrichment R |
| B12 | 9.4 enrichment R |
| B13 | 0.795 enrichment R |
| B14 | 0.808 enrichment R |
